# ± gives the standard deviation of the averaged measurements.
# Legend:
# Assay in all cases: promoter activity interaction Z-score (Lux/OD deviation from empty-vector control); higher = stronger promoter induction by the compound
# [1] = test system: E. coli BW25113 acrABp lux reporter
# Summary of the method: (§1)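 Four 1:2 dilutions of each compound were tested in biological duplicates on E. coli BW25113 carrying low-copy luxCDABE promoter reporters, either wild type or deleted for one of three genes. Cultures of 40 µl LB Lennox in 384-well plates were kept at 37°C and read for OD600 and luminescence every 30 min for 12 h. Integration windows were 0–8 h for wild type and 1–9 h for deletion strains, and wells under 10% of the median growth value were discarded. The score is a Z-transformed residual of growth-normalised luminescence relative to a control fit.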
# [2] = test system: E. coli BW25113 micFp lux reporter
# Summary of the method: as §1
# [3] = test system: E. coli BW25113 ompFp lux reporter
# Summary of the method: as §1
# [4] = test system: E. coli BW25113 robp lux reporter
# Summary of the method: as §1
# [5] = test system: E. coli BW25113 soxSp lux reporter
# Summary of the method: as §1
# [6] = test system: E. coli BW25113 tolCp lux reporter
# Summary of the method: as §1
# [7] = 13.7 µg/ml, genetic background: wild type
# [8] = 13.7 µg/ml, genetic background: ΔmarA
# [9] = 13.7 µg/ml, genetic background: Δrob
# [10] = 13.7 µg/ml, genetic background: ΔsoxS
# [11] = 27.5 µg/ml, genetic background: wild type
# [12] = 27.5 µg/ml, genetic background: ΔmarA
# [13] = 27.5 µg/ml, genetic background: Δrob
# [14] = 27.5 µg/ml, genetic background: ΔsoxS
# [15] = 54.9 µg/ml, genetic background: wild type
# [16] = 54.9 µg/ml, genetic background: ΔmarA
# [17] = 54.9 µg/ml, genetic background: Δrob
# [18] = 54.9 µg/ml, genetic background: ΔsoxS
# [19] = 109.8 µg/ml, genetic background: wild type
# [20] = 109.8 µg/ml, genetic background: ΔmarA
# [21] = 109.8 µg/ml, genetic background: Δrob
# [22] = 109.8 µg/ml, genetic background: ΔsoxS
smiles,measurement,setting,value
CNC[C@H](O)c1ccc(O)c(O)c1 [Adrenalin],promoter activity interaction Z-score,[1]; [7],-0.118 ± 0.26
same,promoter activity interaction Z-score,[1]; [8],-0.4 ± 0.56
same,promoter activity interaction Z-score,[1]; [9],0.0418 ± 0.19
same,promoter activity interaction Z-score,[1]; [10],-0.382 ± 0.4
same,promoter activity interaction Z-score,[1]; [11],-0.0931 ± 0.1
same,promoter activity interaction Z-score,[1]; [12],0.531 ± 0.016
same,promoter activity interaction Z-score,[1]; [13],-0.104 ± 0.11
same,promoter activity interaction Z-score,[1]; [14],-0.043 ± 0.052
same,promoter activity interaction Z-score,[1]; [15],-0.373 ± 0.29
same,promoter activity interaction Z-score,[1]; [16],0.688 ± 0.54
same,promoter activity interaction Z-score,[1]; [17],-0.345 ± 0.12
same,promoter activity interaction Z-score,[1]; [18],-0.566 ± 0.013
same,promoter activity interaction Z-score,[1]; [19],-0.472 ± 0.26
same,promoter activity interaction Z-score,[1]; [20],0.342 ± 0.19
same,promoter activity interaction Z-score,[1]; [21],0.0555 ± 0.04
same,promoter activity interaction Z-score,[1]; [22],0.539 ± 0.12
same,promoter activity interaction Z-score,[2]; [7],-0.11 ± 0.0085
same,promoter activity interaction Z-score,[2]; [8],-0.0104 ± 0.018
same,promoter activity interaction Z-score,[2]; [9],0.263 ± 0.12
same,promoter activity interaction Z-score,[2]; [10],-0.351 ± 0.072
same,promoter activity interaction Z-score,[2]; [11],-0.259 ± 0.091
same,promoter activity interaction Z-score,[2]; [12],-0.0735 ± 0.14
same,promoter activity interaction Z-score,[2]; [13],0.173 ± 0.31
same,promoter activity interaction Z-score,[2]; [14],0.192 ± 0.11
same,promoter activity interaction Z-score,[2]; [15],-0.122 ± 0.19
same,promoter activity interaction Z-score,[2]; [16],0.0635 ± 0.093
same,promoter activity interaction Z-score,[2]; [17],0.189 ± 0.21
same,promoter activity interaction Z-score,[2]; [18],-0.508 ± 0.077
same,promoter activity interaction Z-score,[2]; [19],-0.426 ± 0.33
same,promoter activity interaction Z-score,[2]; [20],-0.136 ± 0.074
same,promoter activity interaction Z-score,[2]; [21],0.0853 ± 0.074
same,promoter activity interaction Z-score,[2]; [22],-0.142 ± 0.14
same,promoter activity interaction Z-score,[3]; [7],0.379 ± 0.018
same,promoter activity interaction Z-score,[3]; [8],-0.309 ± 0.22
same,promoter activity interaction Z-score,[3]; [9],-0.171 ± 0.37
same,promoter activity interaction Z-score,[3]; [10],-0.679 ± 0.25
same,promoter activity interaction Z-score,[3]; [11],0.362 ± 0.017
same,promoter activity interaction Z-score,[3]; [12],0.00142 ± 0.52
same,promoter activity interaction Z-score,[3]; [13],-0.0408 ± 0.55
same,promoter activity interaction Z-score,[3]; [14],-0.0291 ± 0.36
same,promoter activity interaction Z-score,[3]; [15],-0.597 ± 0.18
same,promoter activity interaction Z-score,[3]; [16],0.175 ± 0.27
same,promoter activity interaction Z-score,[3]; [17],-1.07 ± 0.55
same,promoter activity interaction Z-score,[3]; [18],-0.961 ± 0.21
same,promoter activity interaction Z-score,[3]; [19],-0.0147 ± 0.25
same,promoter activity interaction Z-score,[3]; [20],-0.377 ± 0.44
same,promoter activity interaction Z-score,[3]; [21],-0.876 ± 1.6
same,promoter activity interaction Z-score,[3]; [22],-0.239 ± 0.22
same,promoter activity interaction Z-score,[4]; [7],-0.189 ± 0.26
same,promoter activity interaction Z-score,[4]; [8],-0.738 ± 0.13
same,promoter activity interaction Z-score,[4]; [9],-0.362 ± 0.49
same,promoter activity interaction Z-score,[4]; [10],-0.567 ± 0.17
same,promoter activity interaction Z-score,[4]; [11],0.83 ± 0.5
same,promoter activity interaction Z-score,[4]; [12],-0.178 ± 0.0036
same,promoter activity interaction Z-score,[4]; [13],-0.489 ± 0.6
same,promoter activity interaction Z-score,[4]; [14],-0.00139 ± 0.12
same,promoter activity interaction Z-score,[4]; [15],-0.414 ± 0.15
same,promoter activity interaction Z-score,[4]; [16],-0.097 ± 0.33
same,promoter activity interaction Z-score,[4]; [17],-0.505 ± 1.8
same,promoter activity interaction Z-score,[4]; [18],-0.645 ± 0.021
same,promoter activity interaction Z-score,[4]; [19],-0.53 ± 0.61
same,promoter activity interaction Z-score,[4]; [20],-0.598 ± 0.62
same,promoter activity interaction Z-score,[4]; [21],-1.48 ± 0.78
same,promoter activity interaction Z-score,[4]; [22],-1.95 ± 0.2
same,promoter activity interaction Z-score,[5]; [7],0.381 ± 0.43
same,promoter activity interaction Z-score,[5]; [8],0.0748 ± 0.12
same,promoter activity interaction Z-score,[5]; [9],0.425 ± 0.29
same,promoter activity interaction Z-score,[5]; [10],-0.181 ± 0.096
same,promoter activity interaction Z-score,[5]; [11],0.23 ± 0.19
same,promoter activity interaction Z-score,[5]; [12],0.131 ± 0.16
same,promoter activity interaction Z-score,[5]; [13],0.208 ± 0.28
same,promoter activity interaction Z-score,[5]; [14],0.264 ± 0.64
same,promoter activity interaction Z-score,[5]; [15],0.0152 ± 0.17
same,promoter activity interaction Z-score,[5]; [16],-0.0453 ± 0.22
same,promoter activity interaction Z-score,[5]; [17],0.121 ± 0.0073
same,promoter activity interaction Z-score,[5]; [18],-0.333 ± 0.19
same,promoter activity interaction Z-score,[5]; [19],-0.143 ± 0.091
same,promoter activity interaction Z-score,[5]; [20],-0.248 ± 0.045
same,promoter activity interaction Z-score,[5]; [21],0.0524 ± 0.1
same,promoter activity interaction Z-score,[5]; [22],0.0254 ± 0.36
same,promoter activity interaction Z-score,[6]; [7],-0.595 ± 0.65
same,promoter activity interaction Z-score,[6]; [8],-0.333 ± 0.39
same,promoter activity interaction Z-score,[6]; [9],0.343 ± 0.15
same,promoter activity interaction Z-score,[6]; [10],-0.571 ± 0.34
same,promoter activity interaction Z-score,[6]; [11],-0.0385 ± 0.61
same,promoter activity interaction Z-score,[6]; [12],-0.394 ± 0.82
same,promoter activity interaction Z-score,[6]; [13],-0.578 ± 0.57
same,promoter activity interaction Z-score,[6]; [14],1.04 ± 1.6
same,promoter activity interaction Z-score,[6]; [15],-0.749 ± 0.67
same,promoter activity interaction Z-score,[6]; [16],0.176 ± 0.046
same,promoter activity interaction Z-score,[6]; [17],-0.0706 ± 0.3
same,promoter activity interaction Z-score,[6]; [18],0.0714 ± 0.89
same,promoter activity interaction Z-score,[6]; [19],-0.414 ± 0.029
same,promoter activity interaction Z-score,[6]; [20],-0.30805 ± 0.0003
same,promoter activity interaction Z-score,[6]; [21],-0.0487 ± 0.27
same,promoter activity interaction Z-score,[6]; [22],-0.39 ± 1.4
